According to PubChem BioAssay AID758 (NMMLSC, 2007):
The campaign covered roughly 190,000 compounds. About 110 (0.058%) were called active. Another 2% or so got no clear call; they are omitted.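 The calls were made as follows: active = fluorescent GTP binding to Rab7 beads changed by at least 20 points from the 100% baseline, either direction, mostly lower; inconclusive = compound itself probably fluorescent, or too few beads counted; inactive = the rest.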 This excerpt belongs to a sample that is enriched for actives.

System: Rab7 GTPase wild type (dog), Bodipy-FL-GTP binding
Assay: modulators of GTP binding to Rab7, primary screen, biochemical, wildtype, multiplex bead flow cytometry (AID 758);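 also: median green fluorescence of bound Bodipy-FL-GTP per Rab7 bead population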
Conditions: GST-Rab7 beads, fluorescent GTP binding, at 10 µM, actives lie on both sides, untreated = 100%, excess cold GTP = 0%

GTP binding activity (percent of control), inactive:
Cc1ccccc1-n1nc(SCC(=O)O)sc1=S 99%, COc1ccccc1N1CCN(c2ccc([N+](=O)[O-])nc2)CC1 104%, CC(C)CNC(=O)/C=C/C(=O)O 105%, Fc1cccc(CSc2nnc3ccc(-c4ccncc4)nn23)c1 94%, CC1(C)C2CC=C(/C=N/NC(=O)C3CC3)C1C2 (stereo unspecified) 105%, CCN(CC)S(=O)(=O)c1ccc(N(C)CCc2ccc(OC)c(OC)c2)nc1 96%, CC(CC(=O)Nc1ccccc1)n1ccnc1 (stereo unspecified) 96%, NS(=O)(=O)c1cccc(NC(=O)CN2CCCc3ccccc32)c1 93%, CC(C)(C)NC(=O)COC(=O)c1cc(Cl)ccc1[N+](=O)[O-] 102%, CCOC(=O)c1ccc(NC(=O)c2cc(=O)[nH]c3ccccc23)cc1 94%, COc1ccc(-c2nn(-c3ccccc3)cc2/C=C\C(=O)N2CCOCC2)cc1[N+](=O)[O-] 93%, Cc1cccc(N2CCN(c3ccc(NC(=O)/C=C\C(=O)O)cc3)CC2)c1 97%, CCc1nc2ccccc2c(C(=O)OC2CCCCC2=O)c1C (stereo unspecified) 99%, CCCNC(=O)c1c(Cl)cnn1-c1ccc(C)cc1 96%, O=C(Cc1ccccc1Cl)N1CCN(c2ccccn2)CC1 98%, O=C(CN1CCCC1)N1CCN(c2ccccc2)CC1 99%, COc1cc2[nH]c(=O)n(Cc3ccc(C(=O)NC4CCN(Cc5ccccc5)CC4)cc3)c(=O)c2cc1OC 104%, CCCCCC1CCC(c2nnc(SCC(C)=O)o2)CC1 (stereo unspecified) 104%, CCCCN(C(=O)/C=C/c1ccco1)c1c(N)n(CC(C)C)c(=O)[nH]c1=O 98%, CC1COc2ccccc2N1S(=O)(=O)c1ccccc1 (stereo unspecified) 95%, Cc1nc([N+](=O)[O-])c(NCCCO)n1Cc1ccccc1 96%, COc1ccc(-c2[nH]ncc2CN(Cc2nccn2C)C(C)C)cc1F 100%, CCCCn1c(N)c(N2CCOCC2)c(=O)n(CC(=O)NCCc2ccccc2)c1=O 105%, COC(=O)c1ccc(COC(=O)c2cnccn2)cc1 105%, O=C(C1CCN(C2CCN(Cc3ccc4cc(F)ccc4n3)CC2)CC1)N1CCCC1 98%, CC1=CC=CN2C1=NC(=O)CC2(C)C(=O)N(CC(=O)NC1CCCC1)c1ccccc1C (stereo unspecified) 104%, Cc1cccc(NS(=O)(=O)c2ccc(C)c(C(N)=O)c2)c1 102%, Cc1ccc(C(=O)N/C(=C\c2cccs2)C(=O)NCCc2ccccn2)cc1C 106%, CCc1ccc(CN(C)C(=O)CCc2nnc(-c3ccc(-c4ccccc4)cc3)o2)nc1 96%, NC(N)=N/N=C/c1ccc(Cl)c([N+](=O)[O-])c1 103%, CC(OC(=O)c1ccccc1OCc1ccc(Cl)cc1)C(N)=O (stereo unspecified) 102%, CN(CCc1cnn(C)c1)Cc1cn(C)nc1-c1ccccc1F 100%, COc1ccc(/C=N/S(=O)(=O)c2ccccc2)cc1OC 97%, Cc1cc(C)c(S(=O)(=O)N2CCOCC2)cc1C 101%, Cc1ccc(C2CCN(C(=S)Nc3cccc(Cl)c3)C2)cc1 (stereo unspecified) 101%, Cc1ccc(C(=O)Cn2cccn2)cc1 106%, O=C(c1cccc(S(=O)(=O)N2CCCC2)c1)N(Cc1ccco1)C1CCS(=O)(=O)C1 (stereo unspecified) 97%, O=C(Nc1ccc(Br)cn1)c1ccc([N+](=O)[O-])cc1Cl 98%, COCCN(CCOC)S(=O)(=O)c1ccc(C(=O)Nc2nc3c(s2)CCc2ccccc2-3)cc1 99%, N#Cc1c(NC(=O)C2CC(Cl)=CCC2C(=O)O)sc2c1CCCCC2 (stereo unspecified) 94%, O=C(CSc1ccc([N+](=O)[O-])cn1)Nc1ccc(N2CCOCC2)cc1 95%, COc1ccc(C(=O)NNc2cc(C)nc(NNC(=O)c3ccc(OC)cc3)n2)cc1 102%, CCN(Cc1ccccc1)S(=O)(=O)c1cc(C(=O)O)ccc1OC 107%, COc1cc(OC)cc(-c2nc(=S)n3ccsc3n2)c1 99%, O=C(O)CCCCOn1ccnc1 97%, c1ccc(Cc2cc[n+](Cc3ccccc3)cc2)cc1 106%, Cc1ccc(CN2CCN(Cc3ccc(OCCO)cc3)CC2CCO)o1 (stereo unspecified) 104%, CN(C)c1nc(N)nc(Cn2nnc(-c3ccc(C(F)(F)F)cc3)n2)n1 104%, CCSC1=NCCN1S(=O)(=O)c1ccc(F)cc1 105%, CCN(CC)S(=O)(=O)c1ccc(NC(=O)c2cccnc2Cl)c(NC(=O)c2cccnc2Cl)c1 91%, CCC(C)(C)NC(=O)CN(Cc1cccs1)C(=O)CNS(=O)(=O)c1ccc(F)cc1 98%, O=C(CCC(=O)OCc1ccc(Cl)cc1)Nc1ccccc1 102%, CN(C)S(=O)(=O)c1cccc(NC(=S)NCc2ccc3c(c2)OCO3)c1 104%, Cc1ccc(NC(=O)C2(N3CCC3=O)CCCCC2)cc1 105%, CSc1cccc(NC(=S)N(Cc2ccccc2)Cc2ccccn2)c1 104%, CN1CCN(S(=O)(=O)c2cccc(C(=O)O)c2)CC1 98%, CC(O)c1cccc(NC(=O)Cc2cccc3ccccc23)c1 (stereo unspecified) 93%, Cc1c(-c2cccc(Cl)c2)nc2ccccc2c1C(=O)OCC(=O)N(C)C1CCS(=O)(=O)C1 (stereo unspecified) 105%, COc1cccc(CN(C)CC(=O)Nc2ccccc2C(=O)Nc2ccccc2)c1 105%, COc1cccc(C(O)Cc2nc3ccccc3n2C)c1OC (stereo unspecified) 96%, CCOC(=O)C1(Cc2cccc(OC)c2)CCN(C(C)COC)CC1 (stereo unspecified) 104%, O=[N+]([O-])c1cc(S(=O)(=O)CCCN2CCOCC2)ccc1F 95%, CNC(=O)COC(=O)c1cc(-c2ccc(OC)cc2)nc2ccccc12 88%, COc1ccc(NC(=O)c2c(SC)nsc2SC)cc1 103%, C=CCN(CC=C)S(=O)(=O)c1ccc(C(=O)Nc2sc3c(c2C(N)=O)CCCCC3)cc1 103%, COC(=O)C(=Nc1ccccc1)/C(C(=O)C(=O)N(C)c1ccccc1)=C(\O)c1ccc(Cl)cc1 96%
